For 19 molecules, Potency, activity change, positive = activation and activity change, negative = inhibition results are on record in PubChem BioAssay (NCATS).

The target of test [1] is Cytochrome P450 2C9 (Homo sapiens) (UniProt P11712). The experiment in a line: qHTS Assay for Inhibitors and Substrates of Cytochrome P450 2C9 (AID 883). Further: nearly all actives have a fitted effect of over 60% in size. Further: potency means the concentration at half of the fitted maximal effect. On activity change, negative = inhibition: on the % scale 0 is the no-effect control and ±100 the full control effect. Summed up:
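Inhibition of CYP2C9 is scored as loss of luminescence, with 57uM sulphaphenazole defining 100% inhibition. Substrate Luciferin-H is used at 100uM, equal to its KM; enzyme at 10nM in 25mM KPO4, 60 min at 37C with NADPH regeneration.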

In test [2] the target is Cytochrome P450 3A4 (Homo sapiens) (UniProt P08684). The experiment in a line: qHTS Assay for Inhibitors and Substrates of Cytochrome P450 3A4 (AID 884). Further: nearly all actives have a fitted effect of over 50% in size. Further: potency means the concentration at half of the fitted maximal effect. On activity change, negative = inhibition: series mostly up to about 57 µM; on the % scale 0 is the no-effect control and ±100 the full control effect. The gist of the method:
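Luminescent readout of luciferin produced by CYP3A4 (20 nM) dealkylation of Luciferin-PPXE, 25 uM (its KM). NADPH-driven reaction ran 60 min at RT after 10 min compound preincubation; data scaled to 57 uM ketoconazole as 100% inhibition.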
A general note: Quantitative high-throughput screening tests each substance at several concentrations.

Test [3] shares this target. The experiment in a line: qHTS Assay for Activators of Cytochrome P450 3A4 (AID 885). Further: nearly all actives have a fitted effect of over 65% in size. Summed up: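 Human CYP3A4 dealkylates Luciferin-PPXE to luciferin, which luciferase detection converts to light. Substrate was at its KM (25uM), buffer 200mM KPO4, reaction 60 min at RT.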
Test [4] concerns the target Cytochrome P450 2D6 (Homo sapiens) (UniProt P10635). The experiment in a line: qHTS Assay for Inhibitors and Substrates of Cytochrome P450 2D6 (AID 891). Further: nearly all actives have a fitted effect of over 60% in size. Further: potency means the concentration at half of the fitted maximal effect.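 On activity change, negative = inhibition: luciferin methyl ether substrate demethylated by CYP2D6 with NADPH regeneration; on the % scale 0 is the no-effect control and ±100 the full control effect.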 Summed up: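 Luminescent read-out of luciferin formed by 5 nM human CYP2D6 demethylating 30 uM Luciferin-ME EGE (Km level) over 60 min at room temperature after NADPH regeneration addition. Data normalized to full inhibition by 1.43 uM quinidine.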

Test [5] concerns the target Cytochrome P450 2C19 (Homo sapiens) (UniProt P33261). The test is described as follows: qHTS Assay for Inhibitors and Substrates of Cytochrome P450 2C19 (AID 899). Further: nearly all actives have a fitted effect of over 60% in size. Further: potency means the concentration at half of the fitted maximal effect. Summed up: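 5nM enzyme + 10uM Luciferin-H EGE (=KM), 50mM KPO4; cpd pin-transferred, 10 min 37C; NADPH regen, 60 min 37C; stopped w/ luciferin detection reagent, 20 min; luminescence. Normalized to 57uM ketoconazole (AC100).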

“And” between values parts separate entries of the source, which are not always exact repeats. Equal values may be shown once. Values without a mark were called inactive. Results filed as inconclusive are left out. The source made the active and inactive calls. The call rests on the fitted dose curve; in most records, active means well fitted curve in the direction sought with a large enough effect; inconclusive means small, poorly fitted or top-dose-only effect, or another doubt; inactive means no such curve, though single readings can be large; an effect the other way counts as inactive or inconclusive.

Chain of Cytochrome P450 2D6 (Homo sapiens) (P10635 whole entry, looked up): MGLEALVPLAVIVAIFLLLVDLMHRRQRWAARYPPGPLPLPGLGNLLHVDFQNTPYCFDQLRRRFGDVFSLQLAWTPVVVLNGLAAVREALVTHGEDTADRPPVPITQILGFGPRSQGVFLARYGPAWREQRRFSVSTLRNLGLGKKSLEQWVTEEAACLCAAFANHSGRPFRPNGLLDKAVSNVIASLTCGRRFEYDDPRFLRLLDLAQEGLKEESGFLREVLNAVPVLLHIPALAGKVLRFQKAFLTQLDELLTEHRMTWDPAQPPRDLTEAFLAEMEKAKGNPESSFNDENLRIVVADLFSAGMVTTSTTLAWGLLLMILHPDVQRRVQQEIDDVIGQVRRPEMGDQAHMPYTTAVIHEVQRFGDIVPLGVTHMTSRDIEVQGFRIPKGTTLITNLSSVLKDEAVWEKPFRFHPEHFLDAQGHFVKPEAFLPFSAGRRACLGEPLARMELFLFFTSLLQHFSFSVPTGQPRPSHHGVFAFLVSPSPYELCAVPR
Chain of Cytochrome P450 2C9 (Homo sapiens) (P11712 whole entry, looked up): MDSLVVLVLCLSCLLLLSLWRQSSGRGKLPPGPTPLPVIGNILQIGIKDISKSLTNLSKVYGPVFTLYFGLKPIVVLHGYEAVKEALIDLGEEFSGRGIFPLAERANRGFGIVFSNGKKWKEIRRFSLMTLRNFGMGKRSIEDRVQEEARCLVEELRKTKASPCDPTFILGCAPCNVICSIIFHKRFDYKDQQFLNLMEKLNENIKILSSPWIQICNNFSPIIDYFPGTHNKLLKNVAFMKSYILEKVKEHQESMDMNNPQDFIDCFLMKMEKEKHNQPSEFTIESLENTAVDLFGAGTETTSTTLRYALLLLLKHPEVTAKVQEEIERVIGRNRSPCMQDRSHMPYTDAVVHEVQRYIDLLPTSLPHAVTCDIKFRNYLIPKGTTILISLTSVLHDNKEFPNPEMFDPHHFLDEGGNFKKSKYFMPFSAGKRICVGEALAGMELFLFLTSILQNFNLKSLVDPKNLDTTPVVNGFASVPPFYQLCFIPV
Chain of Cytochrome P450 3A4 (Homo sapiens) (P08684 whole entry, looked up): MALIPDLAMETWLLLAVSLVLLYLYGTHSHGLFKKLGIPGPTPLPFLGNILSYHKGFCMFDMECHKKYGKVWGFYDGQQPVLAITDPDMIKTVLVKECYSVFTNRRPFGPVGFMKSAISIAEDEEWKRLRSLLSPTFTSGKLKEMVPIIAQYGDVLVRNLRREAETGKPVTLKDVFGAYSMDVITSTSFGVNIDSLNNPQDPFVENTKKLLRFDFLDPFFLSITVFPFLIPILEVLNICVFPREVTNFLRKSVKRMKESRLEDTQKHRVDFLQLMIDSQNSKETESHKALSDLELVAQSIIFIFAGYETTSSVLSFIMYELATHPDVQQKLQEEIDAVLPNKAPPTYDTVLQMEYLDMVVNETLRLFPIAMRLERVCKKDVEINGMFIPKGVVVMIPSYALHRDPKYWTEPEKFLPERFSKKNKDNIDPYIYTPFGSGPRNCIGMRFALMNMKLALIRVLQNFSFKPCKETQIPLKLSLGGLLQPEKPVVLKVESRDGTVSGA
Chain of Cytochrome P450 2C19 (Homo sapiens) (P33261 whole entry, looked up): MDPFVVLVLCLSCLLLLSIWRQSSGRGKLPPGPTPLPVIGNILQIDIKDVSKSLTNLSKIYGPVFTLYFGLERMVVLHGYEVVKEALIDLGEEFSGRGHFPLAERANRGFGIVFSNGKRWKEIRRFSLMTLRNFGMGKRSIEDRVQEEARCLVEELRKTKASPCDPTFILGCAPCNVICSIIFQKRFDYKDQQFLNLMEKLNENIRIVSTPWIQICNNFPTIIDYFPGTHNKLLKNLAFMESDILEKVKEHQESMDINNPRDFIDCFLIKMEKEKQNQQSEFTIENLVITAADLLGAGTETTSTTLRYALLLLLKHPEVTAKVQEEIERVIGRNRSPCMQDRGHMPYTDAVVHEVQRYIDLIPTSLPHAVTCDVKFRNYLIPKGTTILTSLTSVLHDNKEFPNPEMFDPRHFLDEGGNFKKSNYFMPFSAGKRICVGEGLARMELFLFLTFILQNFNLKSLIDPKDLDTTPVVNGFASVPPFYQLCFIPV

On to `C=CCOC(=O)C(C(C)=O)C(NC(=O)OC)c1cccc(C)c1` (centres undefined), for which the Potency entry in test [1] and in test [4] was “inactive” throughout. Besides, the Potency in test [2] was 2.51 µM (active); in test [5] it was 794 nM (active). Also, the activity change, positive = activation in test [3] is -86.6% [at 11.4 µM].
For the molecule `COC(=O)N(/C=C/c1ccc(OC)cc1)CCc1ccc(OC)c(OC)c1`, the Potency in test [1] was 3.16 µM (active); in test [2] it was 3.98 µM (active); in test [5], 3980 nM (active). The activity change, positive = activation in test [3] was -93.3% [at 11.4 µM]. Moreover, the Potency entry in test [4] is “inactive”.
In the case of `C#CCC(C(=O)OC)(C(=O)OC)C(C[N+](=O)[O-])c1ccccc1` (centres undefined), the Potency result in test [1], in test [4] and in test [5] was “inactive” in each case. The Potency in test [2] was 3.16 µM (active). In test [3], the activity change, positive = activation is -77% [at 11.4 µM].
For `Cc1cc(C)cc(/C=C/C2OCC(O)C2Oc2ccc(C3CCCC3)cc2)c1` (centres undefined), the Potency result in test [1], in test [4] and in test [5] was “inactive” throughout. Further, the Potency in test [2] is 3.16 µM (active). The activity change, positive = activation in test [3] was -62.6% [at 11.4 µM] and -33.3% [at 11.4 µM].
On to `OCC1OC(/C=C\c2ccccc2)C=CC1Oc1ccc2c(c1)OCO2` (centres undefined), for which the Potency entry in test [1] is “inactive”. Further, the values for the Potency in test [2], in test [4] and in test [5] were 0.398 µM (active), 3.98 µM (active) and 251 nM (active), respectively. Further, the activity change, positive = activation in test [3] was -105% [at 11.4 µM].
The corresponding values for `CCCCCCC(=O)Cc1cc(OC)c(OC)cc1/C=C(/C(C)=O)C(=O)OC` are “inactive”, 3.98 µM (active), “inactive”, 2000 nM (active) and -68.2% [at 11.4 µM].
Take `COC(=O)C1=C(C)N(Cc2ccccc2)[C@]23O[C@](C(=O)OC)(C(=O)N2C1c1ccccc1)C(c1ccccc1)C3C(=O)c1ccccc1` (some centres undefined): the Potency entry in test [1], in test [4] and in test [5] was “inactive” throughout. Also, the activity change, negative = inhibition in test [2] is -26.7% [at 11.4 µM]. Further, in test [3], the activity change, positive = activation was -32.3% [at 11.4 µM].
`C=CCOC(=O)C(C(C)=O)C(NC(=O)OC)c1cccc(C(F)(F)F)c1` (centres undefined): the Potency entry in test [1] and in test [4] was “inactive” in each case. Moreover, the figures for the Potency in test [2] and in test [5] were 1.58 µM (active) and 100 nM (active), respectively. The activity change, positive = activation in test [3] is -104% [at 11.4 µM].
On to `COc1ccc(OC2C=CC(C#Cc3ccc(F)cc3F)OC2CO)cc1` (centres undefined), for which the Potency result in test [1] and in test [4] was “inactive” each time. Moreover, the Potency was 3.98 µM (active) and 3.16 µM (active) in test [2]; 398 nM (active) in test [5]. For the same molecule, the activity change, positive = activation in test [3] was -84.9% [at 11.4 µM] and -82.9% [at 11.4 µM].
For the molecule `COc1ccc(/C=C/N(CCc2ccc(OC)c(OC)c2)C(=O)c2ccccn2)cc1`, the Potency result in test [1], in test [4] and in test [5] was “inactive” in each case. Further, in test [2], the Potency was 3.98 µM (active). In addition, the activity change, positive = activation in test [3] was -97.7% [at 11.4 µM].
With `CC(C)(C)c1ccc(OC2C=CC(C#Cc3ccccc3)OC2CO)cc1` (centres undefined), the Potency result in test [1], in test [4] and in test [5] was “inactive” each time. Besides, the Potency in test [2] was 3.16 µM (active). For the same molecule, in test [3], the activity change, positive = activation was -73.2% [at 11.4 µM].
Turning to `COC(=O)C(C(C)=O)C(NC(=O)NCc1ccccc1)c1ccccc1` (centres undefined), the Potency result in test [1] and in test [4] was “inactive” throughout. For the same molecule, the Potency in test [2] was 3.98 µM (active). Further, in test [3], the activity change, positive = activation was -69.4% [at 11.4 µM].
As for `CCOC(=O)OCC1OC(C#Cc2ccc(F)cc2F)C=CC1OC(=O)OCC` (centres undefined), the Potency result in test [1], in test [4] and in test [5] was “inactive” throughout. Also, in test [2], the Potency is 3.16 µM (active). Besides, the activity change, positive = activation in test [3] is -75.6% [at 11.4 µM].
`COC(=O)C1=C(C)N(Cc2ccccc2)[C@]23O[C@](C(=O)OC)(C(=O)N2C1c1ccccc1)C1CCOC(=O)C13` (some centres undefined): the Potency result in test [1], in test [4] and in test [5] was “inactive” in each case. In addition, in test [2], the Potency is 2.51 µM (active). The activity change, positive = activation in test [3] is -70.4% [at 11.4 µM].
For `C=CCOC(=O)C(C(C)=O)C(NC(=O)OC)c1ccccc1` (centres undefined), the Potency result in test [1] and in test [4] was “inactive” in each case. The Potency was 3.98 µM (active) in test [2] and 631 nM (active) in test [5]. Besides, the activity change, positive = activation in test [3] was -86.9% [at 11.4 µM].
On to `CC#CCOCC/C=C1/c2ccccc2C(OC)C1C` (centres undefined), for which the Potency entry in test [1] and in test [4] was “inactive” throughout. In addition, the Potency was 3.98 µM (active) in test [2] and 1000 nM (active) in test [5]. Besides, in test [3], the activity change, positive = activation is -90.8% [at 11.4 µM].
In the case of `COc1ccc(OC2C=CC(c3ccccc3)OC2CO)c(C(C)(C)C)c1` (centres undefined), the Potency in test [1] is 3.16 µM (active); in test [2], 0.794 µM (active); in test [5], 3160 nM (active). Moreover, the activity change, positive = activation in test [3] is -79.5% [at 11.4 µM]. The Potency result in test [4] is “inactive”.
As for `CCCCC1CN2C(CCC(C)C2c2ccc(Br)cc2)C(=O)O1` (centres undefined), the Potency result in test [1] and in test [4] was “inactive” in each case. In addition, the Potency in test [2] was 3.98 µM (active); in test [5], 1260 nM (active). Also, the activity change, positive = activation in test [3] was -38.2% [at 11.4 µM] and -43.4% [at 11.4 µM] and -62.6% [at 11.4 µM].
For the molecule `COC(=O)C1=C(C)N(Cc2ccccc2)[C@]23O[C@](C(=O)OC)(C(=O)N2C1c1ccccc1)C(C(=O)OC)C3C(=O)OC` (some centres undefined), the Potency entry in test [1], in test [4] and in test [5] was “inactive” in each case. Besides, the activity change, negative = inhibition in test [2] is -20.8% [at 11.4 µM]. The activity change, positive = activation in test [3] was -46.5% [at 11.4 µM].
